# From ChEMBL document CHEMBL1201862, “PubChem BioAssay data set” (2004)
# Several values for one entry are separate records, joined by “and”; a condition that tells them apart may be missing. Identical values can stand only once. Hit rate of the full screen: of about 400,000 compounds, about 2,100 (0.53%) were called active. Roughly 14% stayed inconclusive and do not appear here. The rule behind the calls is not given here. The list comes from a sample in which actives are over-represented; it also holds similar structures and randomly drawn compounds.
# Target: Ataxin-2 (Homo sapiens) (UniProt Q99700)
# Sequence (Q99700 whole entry): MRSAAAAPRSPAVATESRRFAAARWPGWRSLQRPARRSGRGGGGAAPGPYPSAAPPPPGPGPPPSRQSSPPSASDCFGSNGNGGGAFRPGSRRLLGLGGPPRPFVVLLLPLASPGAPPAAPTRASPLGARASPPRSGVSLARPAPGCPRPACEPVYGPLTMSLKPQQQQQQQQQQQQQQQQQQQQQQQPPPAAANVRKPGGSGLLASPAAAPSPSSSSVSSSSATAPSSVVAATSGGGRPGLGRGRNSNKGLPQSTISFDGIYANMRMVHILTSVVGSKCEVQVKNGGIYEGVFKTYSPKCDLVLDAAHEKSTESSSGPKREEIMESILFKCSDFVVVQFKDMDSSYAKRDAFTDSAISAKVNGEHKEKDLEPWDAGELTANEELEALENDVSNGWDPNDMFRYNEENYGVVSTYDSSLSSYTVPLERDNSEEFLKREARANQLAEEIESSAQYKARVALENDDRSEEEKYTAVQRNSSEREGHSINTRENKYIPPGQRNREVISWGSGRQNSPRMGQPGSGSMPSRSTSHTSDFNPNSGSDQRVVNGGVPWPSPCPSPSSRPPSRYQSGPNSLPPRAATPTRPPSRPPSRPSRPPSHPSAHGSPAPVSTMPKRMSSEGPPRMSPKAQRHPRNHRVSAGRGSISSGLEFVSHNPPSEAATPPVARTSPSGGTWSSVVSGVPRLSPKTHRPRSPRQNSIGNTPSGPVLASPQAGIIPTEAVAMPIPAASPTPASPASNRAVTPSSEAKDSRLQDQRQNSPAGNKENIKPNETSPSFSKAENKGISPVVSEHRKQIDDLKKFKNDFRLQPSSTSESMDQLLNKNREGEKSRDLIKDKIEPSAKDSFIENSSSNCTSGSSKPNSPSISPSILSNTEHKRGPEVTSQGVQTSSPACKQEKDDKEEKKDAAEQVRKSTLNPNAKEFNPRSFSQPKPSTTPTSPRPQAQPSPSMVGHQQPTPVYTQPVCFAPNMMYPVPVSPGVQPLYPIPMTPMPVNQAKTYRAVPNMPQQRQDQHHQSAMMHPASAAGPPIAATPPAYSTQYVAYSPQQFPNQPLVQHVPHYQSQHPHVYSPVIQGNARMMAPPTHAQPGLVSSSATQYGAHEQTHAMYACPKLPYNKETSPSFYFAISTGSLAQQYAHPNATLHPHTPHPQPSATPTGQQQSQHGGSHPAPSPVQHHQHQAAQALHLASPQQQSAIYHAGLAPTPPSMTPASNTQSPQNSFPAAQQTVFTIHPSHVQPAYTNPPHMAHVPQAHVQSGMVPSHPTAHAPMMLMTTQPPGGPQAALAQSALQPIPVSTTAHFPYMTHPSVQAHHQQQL
# Experiment: qHTS for Inhibitors of ATXN expression.
# Assay type: functional
row,SMILES,Potency
1,CCN(CCNCC(O)COc1ccccc1C(C)C)c1cccc(C)c1 (configuration not stated),39.8 µM (active)
2,O=[N+]([O-])c1ccc2c(c1)c1ccccc1n2CCO,inactive
3,Cc1cc(=O)oc2cc(OC(=O)c3ccco3)ccc12,inactive
4,Cc1ccc(OCC(=O)Nc2ccc(Cl)cc2)c(-n2nc3ccccc3n2)c1,39.8 µM (active)
5,O=C(NN=C1CCCC1)NC1CCCCC1,inactive
6,N#CC1=C(c2ccccc2)/C(=C/c2ccccc2)OC1=O,22.4 µM (active)
7,CCOC(=O)c1c(NC(=O)c2ccc(S(=O)(=O)N3CCCC(C)C3)cc2)sc2c1CCN(C(C)C)C2 (configuration not stated),inactive
8,COc1cc(/C=C\C(=O)Nc2cc(=O)n(C)c(=O)n2C)cc(OC)c1OC,inactive
9,CCCCn1cc[n+](-c2nc3ccccc3nc2[N-]S(=O)(=O)c2ccc(Cl)cc2)c1,inactive
10,COc1ccc(-c2c(C(F)(F)F)nn3c(O)cc(-c4ccccc4)nc23)cc1,inactive
11,CCNc1nc(SCC(N)=O)nc2sc3c(c12)CCN(C)C3,inactive
12,CCN(CC)c1ccc(/C=C/C(=O)C2C(=O)C=C(C)OC2=O)cc1 (configuration not stated),inactive
13,N#CC1(Nc2cccc(Br)c2)C(=O)Nc2ccccc21 (configuration not stated),inactive
14,COc1ccc(-n2nc3ccc(N)cc3n2)cc1,inactive
15,O=C(NN=C1CCCC1)c1[nH]c2ccc(Cl)cc2c1-c1ccccc1,inactive
16,COCc1cc(N2CCCC2)nc(-c2ccccc2)n1,inactive
17,COc1ccc(-c2cc(C(=O)Nc3ccc(S(=O)(=O)Nc4onc(C)c4C)cc3)c3ccccc3n2)cc1,inactive
18,CCOc1ccc(C(=O)COC(=O)Cn2cnc3c2c(=O)n(C)c(=O)n3C)cc1,inactive
19,Cc1sc(NC(=O)/C=C/c2ccco2)c(C(=O)OC(C)C)c1C,inactive
20,O=C(NC1CCN(Cc2ccccc2)CC1)c1ccc(Cn2c(=S)[nH]c3ccc(N4CCOCC4)cc3c2=O)cc1,inactive
21,O=c1cc(N2CCCCC2)c(-c2ccccc2)nn1Cc1ccccc1,inactive
22,CCOC(=O)CNC(=O)Cn1cnc2c(cnn2-c2ccc(C)cc2)c1=O,inactive

row,SMILES,Potency
1,O=C1c2[nH]nc(-c3ccc(F)cc3)c2C(c2ccccc2F)N1c1ccccc1 (configuration not stated),22.4 µM (active)
2,Cc1ccc2sc(N(CCCN(C)C)C(=O)c3ccc(S(=O)(=O)N(C)C4CCCCC4)cc3)nc2c1C,25.1 µM (active)
3,CCCCN(C(=O)C1CCC(CNS(=O)(=O)c2cccc3nsnc23)CC1)c1ccccc1 (configuration not stated),39.8 µM (active)
4,CN(C)S(=O)(=O)c1ccc(Cl)c(C(=O)Nc2cccc([N+](=O)[O-])c2)c1,inactive
5,CC(C)(C)c1ccccc1NC(=O)c1cnn2c(C(F)F)cc(-c3ccccc3)nc12,inactive
6,Cc1c(Cc2ccccc2)sc(/N=C/c2c(O)ccc3ccccc23)c1C(N)=O,inactive
7,COc1cc(C(=S)N2CCOCC2)ccc1OC(=O)c1ccc(Br)cc1,inactive
8,CC(/C=C/C=C/c1ccccc1)=N\NC(=O)c1cccnc1,inactive
9,O=C1CCCC(O)=C1C1C2=C(CCCC2=O)OC2=C1C(=O)CCC2,inactive
10,CCOc1cc(/C=C2/C(=O)ON=C2C)cc(Br)c1O,inactive
11,COc1cc(/C=C2\SC(c3ccccc3)=NC2=O)cc(Cl)c1O,inactive
12,CCn1nc(C(=O)Nc2nc(-c3ccccn3)cs2)c2ccccc2c1=O,31.6 µM (active)
13,COc1ccc(N(Cc2cc(O)nc3ccccc23)C(=O)CCl)cc1,39.8 µM (active)
14,Cc1nc(N/N=C/c2cccc([N+](=O)[O-])c2)cc(N2CCCCC2)n1,inactive
15,C#CCOc1c(Cl)cc(C2C3=C(CCCC3=O)N(CC(=O)O)C3=C2C(=O)CCC3)cc1OC,inactive
16,Nc1nc(O)c(CCCOc2ccc(NC(=O)CBr)cc2)c(-c2ccccc2)n1,25.1 µM (active)
17,Cc1cc(NC2CCCCC2)n2c(n1)nc1ccccc12,inactive
18,N=c1c(C(=O)NCC2CCCO2)cc2c(=O)n3ccccc3nc2n1C1CCCC1 (configuration not stated),inactive
19,CCOc1ccc2nc(N3C(=O)/C(=C/c4ccc(Cl)cc4)NC3=S)sc2c1,inactive
20,Cc1ccc(OCCSc2nc3ccccc3n2CC(=O)N2CCCCC2)c(C)c1,35.5 µM (active)
21,CC(C)C1Cc2c(sc3ncnc(NN)c23)CO1 (configuration not stated),inactive
22,CN1CCN(/C=N/c2nc3ccccc3nc2N2CCCC2)CC1,inactive

row,SMILES,Potency
1,CC1=C(C(=O)N2CCCCCC2)CC(CC(=O)NCCCCc2ccccc2)C(=O)N1CCC1=CCCCC1 (configuration not stated),17.8 µM (active)
2,Cc1ccc(S(=O)(=O)N2CCOCC2)cc1NC(=O)COC(=O)/C=C/c1ccco1,inactive
3,N#Cc1c(-c2ccccc2)cc(C2CC2)nc1SCC(=O)c1cccs1,inactive
4,CCOC(=O)c1c(-c2ccccc2)oc2ccc(OCC(O)CNCCN(C)C)cc12 (configuration not stated),inactive
5,CC(C)(C)C(CN1CCCC1)OC(=O)c1ccccc1 (configuration not stated),inactive
6,Cc1ccccc1CNC(=O)c1ccccc1NS(C)(=O)=O,inactive
7,Cc1nc2c(OCc3ccc(Cl)cc3Cl)cccn2c1N(C)Cc1cccs1,8.91 µM (active)
8,Cc1ccc2cccnc2c1N,inactive
9,CC[C@@H](C)[C@H](CN[C@H](CNC)C(C)C)NC[C@@H](C)c1ccc(CC(C)C)cc1,22.4 µM (active)
10,CN(C)S(=O)(=O)c1ccc(-c2csc(N/N=C/c3ccc(O)cc3)n2)cc1,20 µM (active)
11,COc1cc(C2CC(c3c(C)cc(C)nc3O)=NN2c2ccccc2F)cc(OC)c1OC (configuration not stated),inactive
12,Cc1ccc(/C=C/C(=O)c2ccc(N3CCOCC3)cc2)s1,inactive
13,Cn1c(C(=O)NCc2ccccn2)cc2c(=O)n3ccccc3nc21,inactive
14,CCc1nc2sc(C(C)=O)c(N)c2c2c1CCCC2,inactive
15,CCn1cc(C(=O)OC)c(=O)c2cc(S(=O)(=O)N(C)C3CCCCC3)ccc21,inactive
16,CC1(Cc2ccccc2OC(F)(F)F)C(=O)Nc2ccc(-c3ccsc3)cc21 (configuration not stated),39.8 µM (active)
17,Cc1ccc(C(=O)OCC(=O)NCCc2ccc(F)cc2)cc1S(=O)(=O)N1CCOCC1,inactive
18,NC(=O)C1CCN(CC(=O)Nc2ccccc2Sc2ccc(Cl)cc2)CC1,inactive
19,CCCn1c(SCc2nc(-c3ccccc3C)no2)nnc1-c1ccc(Cl)cc1,39.8 µM (active)
20,COc1ccc(N/C=C2/C(=O)N(c3cccc(C)n3)C(=O)c3ccccc32)c(OC)c1,inactive
21,CCOCCCn1c(=N)c(C(=O)NCc2ccccc2)cc2c(=O)n3ccccc3nc21,inactive
22,CCn1c(C)nc2cc(C(=O)N/N=C(\C)c3ccccc3O)ccc21,inactive

row,SMILES,Potency
1,C=CC[C@H](CC(=O)N(CCO)Cc1ccccc1)C(=O)N[C@@H](COC(=O)[C@@H](CC=C)Cc1ccc(F)cc1)Cc1ccccc1,28.2 µM (active)
2,COc1ccc(CNc2nc3ccccc3n2C)c(OC)c1,inactive
3,CSc1ccc2c(c1)C(N1CCN(C)CC1)Cc1ccccc1S2 (configuration not stated),22.4 µM (active) and 31.6 µM (active)
4,Cc1ccc(Nc2nc(N)nc(CCl)n2)c(C)c1,14.1 µM (active)
5,COc1cc(/C=C/C(=O)OCC(=O)NC2CCS(=O)(=O)C2)ccc1OC(F)F (configuration not stated),inactive
6,COC(=O)C1=CN(CCCN2CCCC2=O)C=C(C(=O)OC)C1c1ccccc1C(F)(F)F,inactive
7,O=C(Nc1ccccc1)N(C1=NCCC1)c1ccccc1,inactive
8,COC(=O)CSc1nc(N)c2c3c(sc2n1)C(c1ccccc1)SC(c1ccccc1)C3 (configuration not stated),35.5 µM (active)
9,C=CCn1c(C)c(C(C)=O)cc(NC(=O)c2ccccc2)c1=O,inactive
10,CC(NCC(O)COC1CCC(C(C)(C)C)CC1)c1ccccc1 (configuration not stated),35.5 µM (active)
11,N#C/C(=C\c1c(Oc2ccc(Cl)cc2)nc2ccccn2c1=O)C(=O)NC1CCS(=O)(=O)C1 (configuration not stated),inactive
12,Oc1c(Br)cc(Cl)cc1/C=N/c1ccc(N2CCOCC2)cc1,inactive
13,C=CCN(C(=O)CSc1nc2ccsc2c(=O)n1Cc1ccccn1)c1ccccc1,inactive
14,O=C(c1ccc(Cl)cc1)C(CN1CCCC1)c1ccccc1 (configuration not stated),22.4 µM (active)
15,CCN1CCN(C(c2cccs2)C(C)NC(=O)C(C)C)CC1 (configuration not stated),inactive
16,O=C(CCS(=O)(=O)c1ccccc1)N(CCCN1CCOCC1)c1nc2ccc(F)cc2s1,25.1 µM (active)
17,O=C(CC1N=C2c3ccccc3N=C(SCC(=O)Nc3cccc(C(F)(F)F)c3)N2C1=O)NCc1cccs1 (configuration not stated),39.8 µM (active)
18,O=C(/C=C/c1cn(CC(O)CN2CCCCCC2)c2ccccc12)c1ccccc1 (configuration not stated),inactive
19,COc1ccc(-c2csc(-c3cc4ccccc4oc3=N)n2)cc1,inactive
20,Cc1ccc(NC(=O)Cc2nc(-c3c[nH]c(C(=O)N4CCCC4)c3)cs2)c(C)c1,inactive
21,COc1ccc(-n2c(N)c(C(=O)NCc3ccco3)c3nc4ccccc4nc32)cc1OC,inactive
22,CCN(CC)CCOc1ccc(/C(=C(/Cl)c2ccccc2)c2ccccc2)cc1,35.5 µM (active) and 17.8 µM (active)

row,SMILES,Potency
1,COc1cc(C(=O)OC(C)C(=O)NC(=O)NC2CCCCC2)ccc1OC(F)F (configuration not stated),inactive
2,CC(C)CC(=O)NC(=S)NCc1ccccc1,inactive
3,CN(C)c1ccc(/C=N/NC(=O)c2cccc(N3CCCC3=O)c2)cc1,inactive
4,CCN(CC)c1ccc2cc(-c3nnc(-c4ccncc4)o3)c(=O)oc2c1,inactive
5,CCc1cccc(CC)c1NC(=O)/C(C#N)=C/c1ccccc1C(F)(F)F,39.8 µM (active)
6,CCCC[n+]1c2ccccc2cc2ccccc21,inactive
7,OCCN1CCN(c2ncnc3c2ncn3[C@H]2CN(Cc3ccc(-c4ccccc4)cc3)C[C@@H](CO)O2)CC1,39.8 µM (active)
8,CCOC(=O)CCS(=O)(=O)c1nc(-c2ccccc2)cc(C(F)(F)F)n1,31.6 µM (active)
9,Cc1ccc2[nH]c(CSc3nc(C)cc(C)c3C#N)nc2c1,inactive
10,O=C(NN=C(S)Nc1ccccc1)c1ccc(O)cc1,inactive
11,CCC1Cc2c(nc(N)c3c(N)nc(N4CCOCC4)c(C#N)c23)O1 (configuration not stated),inactive
12,Cc1cc(NC(=O)CCC(=O)N(CC(=O)NC2CCCC2)Cc2ccccc2Cl)no1,inactive
13,COc1cccc(/C=C2\SC(=S)N(CC(=O)N(C)C3CCS(=O)(=O)C3)C2=O)c1 (configuration not stated),35.5 µM (active)
14,Cc1ccc2nc(-c3ccco3)c(CC3CCCCC3)n2c1,22.4 µM (active)
15,COc1ccc(-n2cc(-c3ccccc3)c3c(NCCCN4CCOCC4)ncnc32)cc1,inactive
16,COCCN(CCOC)C(=O)CSc1ccc(S(=O)(=O)N2CCN(C)CC2)cn1,inactive
17,Cn1c(S(=O)(=O)c2ccc([N+](=O)[O-])cc2)nc(Br)c1Br,inactive
18,O=C(CN1C(=O)NC(Cc2c[nH]c3ccccc23)C1=O)Nc1ccc(F)c(F)c1F (configuration not stated),inactive
19,CC1=NNC(=O)/C1=C\c1cn(-c2ccccc2)nc1-c1ccc(F)cc1,8.91 µM (active)
